Measured values reported in PubChem BioAssay.

Assays:
[1] = system: Human papillomavirus type 1a protein E7 (residues 44-93); assay: HPV1a E7 fragment binders on microarrays, primary screen, biochemical, small-molecule microarray, residues 44-93, 635 nm fluorescence (AID 1108); settings: small-molecule microarray binding, fluorescence 635 nm; higher = more signal;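 also: E7 fragment applied at 1 µg/mL in TBST for 1 h at 4 C; score combines spot fluorescence with its signal to noise ratio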
[2] = modulators of HCV replicon luciferase signal, primary screen, HCV replication inhibitor project, Huh7 cells, luciferase reporter (AID 1109); settings: 48 h, higher = more signal;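 also: huh7 hepatoma cells harbouring a luciferase neomycin HCV replicon reporter; luciferase luminescence as measure of HCV replicon replication; test concentration not given here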
[3] = biological target: Left-right determination factor 2 (Homo sapiens) (UniProt O00292); assay: LEFTY2 binders on small-molecule microarrays, primary screen, biochemical, small-molecule microarray, 635 nm fluorescence scan (AID 1110); settings: LEFTY2 binding, higher = more signal
Sequence of Left-right determination factor 2 (Homo sapiens) (O00292 whole entry, looked up): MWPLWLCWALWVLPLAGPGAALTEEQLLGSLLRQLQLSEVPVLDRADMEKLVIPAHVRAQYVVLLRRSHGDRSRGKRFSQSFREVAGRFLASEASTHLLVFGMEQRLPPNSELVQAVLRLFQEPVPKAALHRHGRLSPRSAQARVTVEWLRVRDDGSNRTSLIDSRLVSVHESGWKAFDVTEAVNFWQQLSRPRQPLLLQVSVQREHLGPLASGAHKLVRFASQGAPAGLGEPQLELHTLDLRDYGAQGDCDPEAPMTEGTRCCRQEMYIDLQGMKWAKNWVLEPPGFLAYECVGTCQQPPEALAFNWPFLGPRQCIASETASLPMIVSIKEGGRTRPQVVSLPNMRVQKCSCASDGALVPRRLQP

[4] = biological target: Calmodulin-1 (Homo sapiens) (UniProt P0DP23); assay: CALM1 binders on microarrays, EGTA buffer, profiling panel, biochemical, small-molecule microarray, Cy5-labelled CALM1 (AID 1111); settings: Cy5-CALM1 binding fluorescence, higher = more signal;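 also: labelled calmodulin applied in Tris saline Tween buffer holding calcium plus EGTA and DTT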
[5] = biological target: Calmodulin-1 (Homo sapiens) (UniProt P0DP23); assay: calcium-bound CALM1 binders on microarrays, profiling panel, artefact control for SMM control-protein annotation, biochemical, small-molecule microarray, Cy5-labelled CALM1, plus calcium (AID 1112); settings: Cy5-CALM1 binding fluorescence, higher = more signal;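 also: score merges spot fluorescence with signal to noise from triplicate slides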
[6] = small-molecule microarray binders of probe aWnt5a, primary screen, biochemical, biotinylated probe, 635/667 nm fluorescence (AID 1113); settings: higher = more signal;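 also: score merges 667 nm fluorescence intensity with signal-to-noise per printed feature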
[7] = small-molecule microarray binders of probe aShh, primary screen, biochemical, biotinylated probe, 635/667 nm fluorescence (AID 1114); settings: higher = more signal;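 also: probe is biotin-labelled aShh protein from a stem cell growth factor screen; measures binding of labelled protein to compounds printed on the slide; score merges feature fluorescence at 667 nm with signal-to-noise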
[8] = small-molecule microarray binders of probe aNog, primary screen, biochemical, biotinylated probe, 635/667 nm fluorescence (AID 1115); settings: higher = more signal;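 also: probe is biotinylated aNog protein used at 0.15 µg/mL for 1 h at 4 C; z-score combines 667 nm fluorescence of each spot with its signal to noise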
[9] = biological target: Torsin-1A-interacting protein 1 (Homo sapiens) (UniProt Q5JTV8); assay: LAP1 binders from COS7 cell lysate, primary screen, small-molecule microarray, 635/667 nm fluorescence (AID 1116); settings: COS7-hLAP1 lysate binding, 635 nm fluorescence, higher = more signal
Sequence of Torsin-1A-interacting protein 1 (Homo sapiens) (Q5JTV8 whole entry, looked up): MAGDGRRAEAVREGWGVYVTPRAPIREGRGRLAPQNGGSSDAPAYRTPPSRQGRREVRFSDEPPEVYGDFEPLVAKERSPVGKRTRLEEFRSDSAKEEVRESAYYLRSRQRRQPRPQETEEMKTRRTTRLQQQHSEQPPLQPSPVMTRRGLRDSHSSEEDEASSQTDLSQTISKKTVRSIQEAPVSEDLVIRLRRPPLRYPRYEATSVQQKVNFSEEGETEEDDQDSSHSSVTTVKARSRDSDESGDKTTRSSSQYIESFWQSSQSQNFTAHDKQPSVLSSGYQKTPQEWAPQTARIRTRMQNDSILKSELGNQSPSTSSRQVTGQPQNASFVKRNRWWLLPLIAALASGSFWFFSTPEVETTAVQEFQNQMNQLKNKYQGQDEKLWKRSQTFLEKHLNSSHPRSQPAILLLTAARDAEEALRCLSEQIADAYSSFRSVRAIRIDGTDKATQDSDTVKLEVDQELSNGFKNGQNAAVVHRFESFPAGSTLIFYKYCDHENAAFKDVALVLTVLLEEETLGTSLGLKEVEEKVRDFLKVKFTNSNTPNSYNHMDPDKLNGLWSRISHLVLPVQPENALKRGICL

[10] = biological target: Alpha-bungarotoxin (Bungarus multicinctus) (UniProt P60615); assay: alpha-bungarotoxin binders on microarray, profiling panel, artefact control for SMM control protein annotation, biochemical, small-molecule microarray, Alexa647 label, 635/667 nm fluorescence (AID 1117); settings: alpha-BTX-A647 binding fluorescence, higher = more signal
Sequence of Alpha-bungarotoxin (Bungarus multicinctus) (P60615 whole entry, looked up): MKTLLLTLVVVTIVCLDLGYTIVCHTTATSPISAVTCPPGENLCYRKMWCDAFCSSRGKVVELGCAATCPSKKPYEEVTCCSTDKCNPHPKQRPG

Row | Structure (SMILES) | composite z-score [1] | z-score [2] | composite z-score [3] | composite z-score [4] | composite z-score [5] | composite z-score [6] | composite z-score [7] | composite z-score [8] | composite z-score [9] | composite z-score [10]
1 | CC=CC1=C(CO)[C@H](O)[C@H]2O[C@H]2[C@H]1O | 0.598 | -0.956 | 0.827 | -0.381 | -1.02 | -0.0758 | -0.304 | -0.309 | -0.134 | -0.0092
2 | CCOC(=O)NN=C1C[C@@H](O)[C@@H](O)[C@@H]2[C@@H]3C(=O)N(C(C)(C)C)C(=O)[C@@H]3CC[C@@H]12 | -0.772 | -0.529 | 0.45 | -0.671 | -1.54 | -0.278 | -0.75 | 0.154 | -0.48 | -0.772
3 | COC(=O)[C@@H]1CC[C@H](C)[C@@H](c2ccc(C)cc2)N1C(=O)c1ccc(C=NOC[C@@H](O)COCc2ccco2)cc1 | -1.6 | -2.42 | 0.283 | -1.22 | -1.22 | -0.21 | -0.2 | -0.788 | -1.63 | -1.25
4 | COc1ccc(O[C@H]2C=C[C@@H](c3ccccc3)O[C@@H]2COC(=O)CCC(C)=NOC[C@@H](C)[C@H](OCc2ccccc2)C(C)C)cc1 | -2.09 | -0.667 | -0.306 | -1.65 | -0.741 | -0.0748 | -0.283 | -0.233 | -0.956 | -1.04
5 | CO[C@H]1COC(=O)[C@@H]2CCCN2C(=O)CC=C[C@@H](C)[C@H](OC)COC(=O)CC=C[C@@H]1C | 0.589 | 1.34 | 1.47 | -2.29 | -2.06 | -0.117 | -0.0904 | -0.156 | -0.298 | -0.394
6 | CCN(CC)c1ccc(N2CC=CC34O[C@@H]5/C=C\CCC(C)OC(=O)C5[C@H]3C(=O)N(CCCO)[C@@H]4C2=O)cc1 (stereo not given in full) | -0.0672 | -0.527 | -0.434 | -0.671 | -0.431 | -0.128 | 0.0469 | -0.216 | 0.581 | -0.625
7 | CCc1cccc(NC(=O)O[C@H]2[C@H](OC(=O)Nc3ccc4c(c3)OCO4)[C@@H](OC(=O)Nc3ccc4c(c3)OCO4)[C@@H](OC)O[C@@H]2CO)c1 | 1.4 | -0.717 | 0.645 | 0.779 | -1.12 | 0.0136 | 0.214 | -0.229 | 0.577 | 0.545
8 | C=C(CCCC)C(=O)CC[C@@H](OC(C)=O)c1cccc(OCCO)c1 | -0.701 | -4.56 | 0.333 | -0.602 | -1.28 | -0.12 | -0.0227 | -0.0381 | 2.13 | -0.0603
9 | CCOC(=O)NN=C1C[C@@H](O)[C@@H](O)[C@@H]2[C@@H]3C(=O)N(CC)C(=O)[C@@H]3CC[C@@H]12 | 0.788 | -0.161 | 0.651 | -0.21 | -0.264 | -0.118 | -0.0977 | -0.213 | 0.197 | 0.595
10 | CC(C)[C@H](NC(=O)OC(C)(C)C)[C@@H](O)CC(=O)OC(C)(C)C | -2.46 | -0.59 | -0.428 | -0.32 | -0.275 | -0.0977 | -0.147 | -0.241 | -0.68 | -0.232
11 | CO[C@H]1O[C@H](CO)[C@@H](OC(=O)Nc2ccc(C#N)cc2)[C@H](OC(=O)c2cc3ccccc3[nH]2)[C@H]1OC(=O)c1cc2ccccc2[nH]1 | 1.33 | -2.2 | 0.339 | 2.07 | 0.299 | -0.206 | -0.0769 | 0.569 | 2.09 | 2.63
12 | COc1ccc([Si](C)(C)[C@H]2[C@H](CCO)O[C@@]3(C(=O)N(Cc4cccc(NC(=O)[C@H](C)O)c4)c4ccccc43)[C@@H]2C)cc1 | 1.39 | -5.13 | 0.383 | 0.922 | -0.14 | -0.101 | 0.0144 | -0.074 | 0.798 | 1.36
13 | COC(=O)[C@@H]1N=C(c2ccc(OCCCO)cc2)O[C@@H]1c1ccccc1N=[N+]=[N-] | 0.515 | -1.66 | -0.187 | 1.54 | 1.04 | -0.0445 | 0.214 | 0.619 | 1.27 | 1.42
14 | C[N+](C)(C)CCCCCCNC(=O)[C@@H]1C[C@@H]2C(=O)N3CCC[C@H]3C(=O)N2[C@@H]1c1cccc(OCCO)c1 | 1.34 | 1.41 | 0.385 | 0.233 | -1.07 | -0.197 | 0.905 | -0.238 | -0.24 | -0.0576
15 | CCOC(=O)CCN1C(=O)[C@H]2[C@H]3[C@H](O)[C@H](O)CC(=NOC[C@@H](O)COCc4ccco4)[C@@H]3CC[C@H]2C1=O | 0.201 | 0.395 | -0.157 | 0.2 | 0.369 | -0.0462 | -0.223 | -0.0381 | 0.657 | 0.557
16 | CC(=O)OC[C@H]1O[C@@H](ON=C[C@@H](C)[C@H](OCc2ccccc2)C(C)C)[C@H](OC(C)=O)[C@@H](OC(C)=O)[C@@H]1OC(C)=O | 0.162 | -0.518 | 0.619 | 0.336 | -0.815 | -0.0754 | -0.19 | -0.144 | -0.563 | 0.226
17 | O=C1CCCC=C1C(O)CCOCc1ccccc1 (stereo not given) | -0.649 | 0.939 | 0.408 | -0.314 | -0.605 | -0.0735 | -0.209 | -0.0236 | 0.266 | 0.129
18 | COC(=O)CC=C[C@@H](C)[C@H](OC)c1ccccc1Br | -0.0017 | 0.14 | 0.406 | -0.0557 | -0.346 | -0.116 | -0.279 | -0.482 | 0.188 | -0.152
